Compound activity: PubChem, National Center for Advancing Translational Sciences (NCATS)
This is a sample that favours compounds with a hit; in the whole collection about 11% have one here.
HP1b chromo inh – HP1-beta chromodomain-methylated histone interaction inhibition; P83916; actives 0.56% (n = 390,000); Potency, µM (doses to about 114 µM), inactives show top-dose activity change, negative = inhibition, hits mostly inhibitors; AlphaScreen HP1-beta / biotin-H3K9me3 peptide binding; also: nearly all actives have a fitted effect of over 70% in size
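HP1-beta protein (50 nM final) preincubated 30 min at room temperature with biotinylated H3(1-18)K9me3 peptide (50 nM) in PBS pH 7.4, 0.01% Tween-20, then compound added for 30 min. AlphaScreen streptavidin donor/nickel chelate acceptor beads (10 ug/mL final), 30 min dark, luminescence read.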
L3MBTL1 block – blocks human L3MBTL1. Q9Y468. AlphaScreen L3MBTL1–H3K9me1 peptide binding. Potency, µM (top dose mostly 57.1 µM), for the others: at the highest dose activity, negative = inhibition, most hits filed as inhibitors. actives 0.66% (n = 230,000). AID 485360; also: % is scaled to controls: 0 for no effect and ±100 for the full control effect; nearly all actives have a fitted effect of over 60% in size
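L3MBTL1 50 nM + b-AHA-H3(1-15)K9me1 75 nM, 30 min RT; compound added, 30 min RT; streptavidin donor/Ni-chelate acceptor beads 10 ug/mL each final, 30 min RT dark; AlphaScreen read.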
G9a block – blocks human histone lysine methyltransferase G9a; actives 8.8% (n = 350,000); G9a H3K9 monomethylation, AlphaScreen, 2 h; AID 504332; Potency, µM (series often up to 102 µM), for the others: at the top dose activity, negative = inhibition, most hits filed as inhibitors; Q96KQ7; also: % is scaled to controls: 0 for no effect and ±100 for the full control effect; nearly all actives have a fitted effect of over 75% in size
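Chemiluminescent proximity detection of H3K9 monomethylation, read after 10 min bead incubation in the dark. Reaction: 20 nM G9a, 500 nM biotin-H3K9 peptide, 20 uM SAM cofactor, 2 h, room temperature, following 15 min enzyme-compound preincubation.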
JMJD2A Tudor – blocks the human JMJD2A Tudor domain. O75164. actives 4.4% (n = 390,000). Potency, µM (highest dose often 114 µM), for the others: at the top dose activity change, negative = inhibition, actives largely listed as inhibitors. AlphaScreen JMJD2A-Tudor / H3K4me3 peptide binding; also: % is scaled to controls: 0 for no effect and ±100 for the full control effect; nearly all actives have a fitted effect of over 50% in size
BAZ2B block – BAZ2B (human) inhibition. AlphaScreen BAZ2B-H3K14Ac peptide displacement. Potency, µM (highest dose often 114 µM), for inactives: at the top dose activity change, negative = inhibition, actives largely listed as inhibitors. actives 4.4% (n = 360,000). AID 504333; also: % is scaled to controls: 0 for no effect and ±100 for the full control effect; nearly all actives have a fitted effect of over 60% in size
Target sequence (Q9UIF8 whole entry, looked up): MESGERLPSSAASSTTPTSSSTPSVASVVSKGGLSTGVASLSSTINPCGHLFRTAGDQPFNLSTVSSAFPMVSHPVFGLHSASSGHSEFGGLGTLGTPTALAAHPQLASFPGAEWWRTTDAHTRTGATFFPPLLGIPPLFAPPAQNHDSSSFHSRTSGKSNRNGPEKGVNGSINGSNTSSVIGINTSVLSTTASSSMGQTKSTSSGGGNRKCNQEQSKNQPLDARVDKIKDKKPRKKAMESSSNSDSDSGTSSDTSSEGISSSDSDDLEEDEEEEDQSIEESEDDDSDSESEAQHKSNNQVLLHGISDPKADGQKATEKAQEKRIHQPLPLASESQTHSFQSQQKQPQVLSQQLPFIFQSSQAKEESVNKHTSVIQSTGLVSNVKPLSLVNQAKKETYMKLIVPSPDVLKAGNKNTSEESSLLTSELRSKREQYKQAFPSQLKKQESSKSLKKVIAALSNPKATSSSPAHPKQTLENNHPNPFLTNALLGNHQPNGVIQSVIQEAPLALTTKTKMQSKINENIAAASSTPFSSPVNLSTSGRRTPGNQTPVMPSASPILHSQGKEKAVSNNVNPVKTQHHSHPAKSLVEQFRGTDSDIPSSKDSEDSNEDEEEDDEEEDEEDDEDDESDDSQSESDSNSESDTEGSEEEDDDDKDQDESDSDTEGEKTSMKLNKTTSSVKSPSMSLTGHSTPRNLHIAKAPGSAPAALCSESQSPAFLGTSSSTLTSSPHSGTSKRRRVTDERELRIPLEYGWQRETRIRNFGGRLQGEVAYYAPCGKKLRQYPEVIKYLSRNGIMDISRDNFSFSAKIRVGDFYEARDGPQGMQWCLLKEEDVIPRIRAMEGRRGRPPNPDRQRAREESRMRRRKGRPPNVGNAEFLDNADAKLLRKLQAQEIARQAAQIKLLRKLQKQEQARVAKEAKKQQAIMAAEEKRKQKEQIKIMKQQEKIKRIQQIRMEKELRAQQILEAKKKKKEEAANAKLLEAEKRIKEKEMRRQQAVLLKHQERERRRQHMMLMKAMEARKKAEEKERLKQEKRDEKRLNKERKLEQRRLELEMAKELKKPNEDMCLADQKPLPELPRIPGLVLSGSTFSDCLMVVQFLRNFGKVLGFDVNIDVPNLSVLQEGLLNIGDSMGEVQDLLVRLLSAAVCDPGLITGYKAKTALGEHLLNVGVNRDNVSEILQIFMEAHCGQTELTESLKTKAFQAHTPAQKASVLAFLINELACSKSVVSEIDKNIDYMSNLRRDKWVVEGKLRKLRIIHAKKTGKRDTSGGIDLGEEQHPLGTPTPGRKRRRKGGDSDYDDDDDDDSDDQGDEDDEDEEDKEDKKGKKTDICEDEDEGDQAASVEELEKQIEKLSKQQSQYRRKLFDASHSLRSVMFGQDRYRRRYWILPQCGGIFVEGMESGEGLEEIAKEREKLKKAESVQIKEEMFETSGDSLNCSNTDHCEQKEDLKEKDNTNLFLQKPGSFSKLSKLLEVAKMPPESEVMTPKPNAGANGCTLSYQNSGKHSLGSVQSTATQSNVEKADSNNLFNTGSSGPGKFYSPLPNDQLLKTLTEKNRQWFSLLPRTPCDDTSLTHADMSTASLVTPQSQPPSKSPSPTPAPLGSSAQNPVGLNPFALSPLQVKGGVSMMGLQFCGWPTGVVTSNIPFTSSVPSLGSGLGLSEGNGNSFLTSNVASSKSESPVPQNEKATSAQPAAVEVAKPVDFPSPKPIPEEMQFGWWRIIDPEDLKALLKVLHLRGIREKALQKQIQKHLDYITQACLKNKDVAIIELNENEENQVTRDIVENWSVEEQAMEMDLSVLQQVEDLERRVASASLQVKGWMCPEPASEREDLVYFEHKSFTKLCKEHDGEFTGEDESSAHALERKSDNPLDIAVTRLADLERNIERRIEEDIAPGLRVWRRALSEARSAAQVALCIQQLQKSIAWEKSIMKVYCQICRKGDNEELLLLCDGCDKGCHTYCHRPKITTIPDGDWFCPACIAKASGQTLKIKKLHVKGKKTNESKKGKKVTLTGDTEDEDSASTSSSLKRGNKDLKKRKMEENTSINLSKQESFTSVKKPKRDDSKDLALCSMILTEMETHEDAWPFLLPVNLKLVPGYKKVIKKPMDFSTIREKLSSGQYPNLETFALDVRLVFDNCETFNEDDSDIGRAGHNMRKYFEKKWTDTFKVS
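BAZ2B (50 nM) with biotin-H3(5-23)K14Ac peptide (50 nM) in PBS pH 7.4, 0.01% Tween-20, preformed 30 min, then compound 30 min at room temperature; top concentration 110uM. AlphaScreen streptavidin donor/nickel chelate acceptor beads (10 ug/mL final), 20 min dark, signal read.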
* = called active by the depositor; ? = inconclusive; . = not tested or not shown; ! = repeats disagree; [ ] = another dose, or the depositor's remark. Calls follow the shape of the dose curve; as a rule, active = well fitted inhibition curve with a large enough effect; inconclusive = small, poorly fitted or top-dose-only effect; inactive = no such curve, though single readings can be large or run the other way. Potency is read from the fitted curve at half-maximal effect.

SMILES	HP1b chromo inh	L3MBTL1 block	G9a block	JMJD2A Tudor	BAZ2B block
Cc1ccc(CNC(=O)CC(C)S(=O)(=O)c2ccc3c(c2)NC(=O)C(C)S3)cc1 (stereo not drawn)	24%	.	-7%[59 µM]	-7%	-19%
O=C(O)c1cccc2[nH]c(C(F)(F)F)nc12	-8%	9%	40µM*	32µM*	56µM*
COc1ccc(CC(=O)Nc2sc3c(c2C(=O)Nc2ccc(C)cc2)CCCCC3)cc1	5%	.	10µM*	56µM*	56µM*
CCN1CCN(c2ccc(S(=O)(=O)N3CCCCC3)cc2NC(=O)/C=C/c2ccc(OC(F)F)cc2)CC1	-15%	-18%	14µM*	-34%	4%
O=C(NC(=S)NN1CCCCC1c1cccnc1)c1ccc(Br)cc1 (stereo not drawn)	12%	-10%	45µM*	-15%	0%
CN(C)c1ccc(NS(=O)(=O)c2cc(Cl)ccc2Cl)cc1	50µM*	-18%	8.9µM*	56µM*	35µM*
N#C/C(=C/c1ccc(O)c(O)c1)C(=O)OC/C=C/c1ccccc1	.	.	1.6µM*	.	.
Cc1csc2nc(COC(=O)c3ccccc3NC(=O)c3ccc(C(C)(C)C)cc3)cc(=O)n12	24%	.	16%[59 µM]	-13%	-15%
O=C(CNC(=O)C1CCCCC1)OCC(=O)c1ccc([N+](=O)[O-])cc1	23%[57 µM]	.	.	-13%[57.1 µM]	.
O=C(CSc1nnc(-c2ccncc2)n1Cc1ccco1)Nc1nc(-c2ccccc2)cs1	35%	.	28µM*	-16%	0%
COCCCNC(=O)c1ccc(Cn2c(=O)c3ccccc3n(CC(N)=O)c2=O)cc1	24%	.	6%[59 µM]	-18%	-2%
O=S(=O)(c1ccc(F)cc1)N1CCN(CC(O)COc2ccccc2F)CC1 (stereo not drawn)	25µM*	.	8.9µM*	7.9µM*	20µM*
Cc1ccc(CSc2oc(-c3ccco3)nc2S(=O)(=O)c2ccc(C)cc2)cc1	11%	.	-33%[59 µM]	-20%	-14%
COc1ccc2cc(/C(C)=N/NC(=S)Nc3cc(S(=O)(=O)N4CCOCC4)ccc3N3CCOCC3)ccc2c1	.	-7%	-104%[59 µM]	.	-5%
CCOc1ccc(CCNC(=O)COC(=O)c2ccc3c(c2)OCCO3)cc1OCC	13%	-5%	23%[0.501 µM]	-15%	7%
Cc1ccc(CNC(=O)c2cc3c(s2)-c2ccccc2SC3)cc1	30%	.	4%[59 µM]	5%	-3%
CC(C)(C)c1ccc(-c2csc(NNC3=NCCCCC3)n2)cc1	?	.	13µM*	?	?
c1ccc(OCCOCCOc2ccccc2)cc1	34%[57 µM]	.	.	115%	.
O=c1c2cn[nH]c2[nH]c(=S)n1-c1ccccc1	5%	4%	8.9µM*	79µM*	-4%
CCCc1cc(=O)oc2c3c(ccc12)OCN(Cc1ccccc1OC)C3	45%	.	-2%[59 µM]	7%	0%
CCCCCOc1ccc2oc(=O)c3c(c2c1)CCCN3C(=O)CN1CCCC(C(=O)OCC)C1 (stereo not drawn)	23%	.	-26%	-17%	-17%
CN1CCC(N(C)S(=O)(=O)c2ccc(NC(=O)COc3ccc(F)cc3Cl)cc2)CC1	21%	.	?	-9%	-30%
COCCCN1C(=O)/C(=C\c2ccc3c(c2)OCO3)C(C(=O)OC)=C1C	10%	-5%	-21%	-35%	-32%
Oc1ccc(O)c(-c2cnns2)c1	8.9µM*	0%	?	3.2µM*	-7%
O=C(COc1ccc(NC(=O)c2cccs2)cc1)c1ccc(F)cc1	10%	.	15%[12.7 µM]	-8%	-8%
SMILES	HP1b chromo inh	L3MBTL1 block	G9a block	JMJD2A Tudor	BAZ2B block
Cc1ccc(CCNC(=O)CCCn2c(=O)c3ccccc3n(CC(=O)Nc3cc(Cl)ccc3C)c2=O)cc1	64%	.	27%[59 µM]	-8%	15%
COC(=O)c1ccc(SC2CCCCC2)c([N+](=O)[O-])c1	-21%	-11%	16µM*	?	?
O=C(NCC(c1ccco1)N1CCc2ccccc2C1)C(=O)Nc1ccc(F)cc1F (stereo not drawn)	2%	0%	0%	-18%	-29%
CC(C)(C)S(=O)(=O)/C(C#N)=C/c1sccc1C1OCCO1	-11%	-7%	0%	71µM*	-13%
O=[N+]([O-])c1ccc2nonc2c1Nc1cccc(F)c1	-21%	.	-19%	?	?
c1ccc(N2CCN(Cc3nc4ccccc4[nH]3)CC2)nc1	31%	.	-23%	-13%	1%
O=C(CCN1C(=O)/C(=C/c2ccc(Cl)cc2)SC1=S)NCCCn1ccnc1	47%	.	?	-4%	40µM*
O=C(O)CCc1ccc(-c2ccc(Br)cc2)n1-c1ccc(O)cc1	?	.	45µM*	?	40µM*
O=C(O)CCCn1cc(NC(=O)COc2ccccc2)cn1	16%	.	.	-4%	-4%
COC(=O)Cn1c(=O)oc2ccc(C)cc21	-14%	1%	-30%	32µM*	0%
COc1ccc(Cl)c(Cn2c(NCCN)nc3c2c(=O)n(C)c(=O)n3C)c1	6%	.	7%[59 µM]	-15%	-15%
CCOc1ccc(NC(=O)CN(C)S(=O)(=O)c2ccc3[nH]c4c(c3c2)CCCC4)cc1	-37%	.	10µM*	?	?
NC(N)=NC(=O)Cc1c(Cl)cccc1Cl	37%	3%	13µM*!	6%	7%
O=C(CN1C(=O)NC(Cc2ccccc2)C1=O)Nc1ccccc1F (stereo not drawn)	59%	4%	19%[12.7 µM]	-4%	2%
CC(=O)c1ccc(N2CCN(S(=O)(=O)c3ccc4c(c3)NC(=O)CO4)CC2)cc1	39%	.	.	-5%	-2%
CCOC(=O)c1nc2cc3n(c(CC(C)C)c-2c1C)CC(C)=C3C	25%	-1%	3.2µM*	?	?
Cc1ccc(-c2cc(C(=O)NCCCn3ccnc3)c3cc(Br)ccc3n2)o1	-17%	-21%	?	79µM*	-2%
Cc1ccc(-c2nc3ccccc3c(=O)n2O)cc1	18%	.	32µM*	35µM*	?
COc1ccc(CCNC(=O)CNS(=O)(=O)c2ccc(F)c(Cl)c2)cc1OC	41%	-8%	.	-3%	-6%[0.457 µM]
O=C(CCCN1C(=O)C(c2ccccc2)Oc2cccnc21)Nc1ccc(Br)cc1F (stereo not drawn)	38%	.	2%[59 µM]	-11%	-38%
Cc1cc2[nH]c3c(c[n+](C)c4ccccc34)c2cc1C	22%	10%	18µM*	-7%	?
CSCC[C@H](NC(=O)[C@@H]1Cc2ccccc2CN1)C(=O)NC1CCCCC1	30%	.	25µM*	-8%	-32%
Cc1ccccc1N1Cc2ccccc2C1	52%	-8%	7.9µM*	-13%	?
CCSC1(SCC)N=C(N)C2(C#N)C(c3ccc(F)cc3)C12C#N (stereo not drawn)	44%	3%	40µM*	-6%	-23%
